Giardia killer: kills Giardia lamblia | Giardia lamblia trophozoite viability | activity change, % at 7.66 µM, hits read low | actives 0.15% (n = 340,000) | AID 540267; in the data active means activity change below about -80%; inconclusive means between about -30% and that limit;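 further: parasites exposed to compound for two days anaerobically before the ATP read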
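Trophozoite viability was measured as ATP-dependent luminescence, read 15-30 min after reagent addition. Before that, parasites at 100 cells/well were exposed to compounds for 48 h, anaerobically, at 37 deg C.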
KCNH2 3.1 block: blocks the human KCNH2 3.1 channel isoform | U2OS KCNH2 3.1, thallium flux FluxOr; hits give low values | activity change, % (tested at about 1.8 µM) | actives 0.95% (n = 340,000) | AID 720553;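 active means maximum activity change below -70%; inconclusive means maximum activity change from -70% to -50%; inactive means maximum activity change above -50%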;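 further: thallium influx rate constant from kinetic fluorescence after stimulation buffer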
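Normalized rate constant (relative to positive and negative DMSO controls) derived from a 2 min kinetic fluorescence read after stimulation; U2OS cells expressing the 3.1 isoform via virus at 1.77 x 10^8 /mL.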
USP1-UAF1 inh: blocks the human USP1/UAF1 deubiquitinase complex | O94782 | recombinant USP1/UAF1, Ub-Rhodamine cleavage fluorescence | Potency, µM (titrated, usually from 57.1 µM), hits mostly inhibitors | actives 0.23% (n = 390,000) | AID 743255; active means well fitted inhibition curve with a large enough effect; inconclusive means small, poorly fitted or top-dose-only effect; inactive means no such curve, though single readings can be large or run the other way; further: nearly all actives have a fitted effect of over 60% in size
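USP1/UAF1 complex (1 nM) preincubated 15 min at room temperature with compound, then Ub-Rho substrate (150 nM final) added. Kinetic fluorescence at 480/540 nm over 6 reads at 60 s intervals; 50 mM HEPES pH 7.8, 0.5 mM EDTA, 0.1 mg/ml BSA, 1 mM TCEP, 0.01% Tween-20.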
FBPA coupling cs: counter-screen for Giardia aldolase inhibitors: coupling enzyme system. activity change, negative = inhibition, % at 58.2 µM, hits read low. coupling enzyme system counterscreen, AmpLite Red fluorescence. actives 0.67% (n = 290,000); in the data active means activity change below about -30%
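Activity here indicates interference with the coupling reaction, not aldolase inhibition. Compounds at 57.5 uM final met coupling enzymes for 10 min at RT; substrate and AmpLite Red detection followed, with a 525/598 nm fluorescence read after 20 min.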
KCNH2 WT inh: inhibitors of human wildtype KCNH2 potassium channel. U2OS, BacMam KCNH2, thallium flux FluxOr; hits give low values. activity change, % at 1.84 µM. actives 0.37% (n = 340,000). AID 720551;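 active means maximum activity change below -70%; inconclusive means maximum activity change between -70% and -50%; inactive means maximum activity change above -50%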
Target sequence (Q12809 whole entry, looked up): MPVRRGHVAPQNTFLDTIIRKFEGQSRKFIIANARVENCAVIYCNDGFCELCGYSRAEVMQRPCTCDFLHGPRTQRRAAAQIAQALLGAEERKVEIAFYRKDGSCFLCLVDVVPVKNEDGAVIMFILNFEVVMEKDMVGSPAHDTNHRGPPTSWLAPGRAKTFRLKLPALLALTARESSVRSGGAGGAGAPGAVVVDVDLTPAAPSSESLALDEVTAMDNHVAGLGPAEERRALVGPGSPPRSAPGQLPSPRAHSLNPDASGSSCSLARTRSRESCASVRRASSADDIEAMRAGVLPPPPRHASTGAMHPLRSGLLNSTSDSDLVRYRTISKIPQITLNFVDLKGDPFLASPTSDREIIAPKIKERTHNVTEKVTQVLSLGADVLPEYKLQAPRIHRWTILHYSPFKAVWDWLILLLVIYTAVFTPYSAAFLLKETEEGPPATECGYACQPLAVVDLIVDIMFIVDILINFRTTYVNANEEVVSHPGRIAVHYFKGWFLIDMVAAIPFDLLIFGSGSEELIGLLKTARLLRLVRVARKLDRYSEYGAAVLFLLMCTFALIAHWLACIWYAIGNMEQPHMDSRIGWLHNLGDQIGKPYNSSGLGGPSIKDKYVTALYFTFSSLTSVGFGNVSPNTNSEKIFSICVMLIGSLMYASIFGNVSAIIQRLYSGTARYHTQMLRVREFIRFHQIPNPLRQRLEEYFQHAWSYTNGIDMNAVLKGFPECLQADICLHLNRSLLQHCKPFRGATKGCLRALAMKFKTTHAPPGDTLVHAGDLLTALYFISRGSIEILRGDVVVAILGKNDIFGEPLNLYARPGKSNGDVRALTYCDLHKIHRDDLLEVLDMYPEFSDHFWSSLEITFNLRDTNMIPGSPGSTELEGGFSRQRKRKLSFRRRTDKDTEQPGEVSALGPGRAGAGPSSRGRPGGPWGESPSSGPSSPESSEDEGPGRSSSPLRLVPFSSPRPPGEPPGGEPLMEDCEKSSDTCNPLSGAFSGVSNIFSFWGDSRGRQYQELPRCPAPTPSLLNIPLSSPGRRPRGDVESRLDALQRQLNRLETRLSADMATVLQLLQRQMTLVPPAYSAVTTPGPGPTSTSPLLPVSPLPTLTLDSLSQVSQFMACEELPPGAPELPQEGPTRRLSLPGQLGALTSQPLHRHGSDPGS
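U2OS cells transduced with wild-type KCNH2 virus are loaded with FluxOr dye for 45 min, and thallium flux is measured in kinetic reads before and after stimulation buffer. Rate constants are normalized to DMSO controls.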
A number is an active result; i = inactive; ? = inconclusive; nt = not tested or not shown; + = active, no number. A selection: hits, their analogues and other compounds. The true share with any hit is near 1.7%.

SMILES	Giardia killer	KCNH2 3.1 block	USP1-UAF1 inh	FBPA coupling cs	KCNH2 WT inh
CCC1(C)NC(c2ccc3c(c2)OCO3)=CC(c2ccccc2O)N1 (configuration not stated)	i	nt	nt	nt	nt
Fc1ccc(-n2cc(CNCCc3ccccn3)c(-c3ccccc3Cl)n2)cc1	i	-115	i	i	i
COc1ccc(CN(C(=O)CSc2nnc(-c3c[nH]c4ccccc34)o2)c2ccc(F)cc2)cc1OC	i	i	i	i	-280
CN(C(=S)Nc1ccc(SC(F)F)cc1)c1ccc(O)cc1	i	i	i	-33.6	i
CC=C1COC(C(=O)NCCOCCO)(C(F)(F)F)C=C1C=C(C)C (configuration not stated)	?	nt	nt	i	nt
O=C(CNC(=O)C1CCCCC1)OCC(=O)c1ccc(C2CCCCC2)cc1	i	nt	nt	nt	nt
COc1cc2nc3c(c([Si](C)(C)C(C)(C)C)c2cc1OC)Cn1c-3cccc1=O	nt	nt	nt	-42.3	nt
CCCCCCCNC(=O)C1(CC2CC(c3cccc(Br)c3)=NO2)CCNCC1 (configuration not stated)	i	-77.2	?	i	i
CC(=O)c1c(C)[nH]c(C(=O)N2CCN(C(=O)c3ccco3)CC2)c1C	i	-211	i	i	i
CC(C)(C)NC(=O)CCc1nnc(Cc2c[nH]c3ccccc23)o1	i	-110	i	i	i
COc1ccc([C@@H]2[C@@H]3C(=O)N(C(C)(C)C)C(=O)[C@@H]3[C@]3(Cc4ccccc4)C(=O)N(c4cccc(F)c4)C(=O)N23)cc1	i	-73.8	?	nt	i
CC(c1ccccc1)N1CCn2c(nc3cc(NC(=O)NC4CCCCC4)ccc32)C1 (configuration not stated)	i	i	i	-46	i
CC(=O)c1cccc(NC(=O)c2ccc([N+](=O)[O-])o2)c1	-87.6	i	i	nt	i
Cc1ccc(-c2nc3ncccc3o2)cc1NC(=O)c1ccc([N+](=O)[O-])o1	-90.9	i	i	i	i
CCOC(=O)c1c(-c2ccc(C)cc2)csc1NC(=O)c1cc(=O)c2cc(C)cc(C)c2o1	nt	nt	i	nt	nt
c1ccc2c(c1)OCCOCCOc1ccccc1OCCOCCO2	i	-78.6	i	i	i
N#Cc1nc(COc2ccc(Br)cc2)oc1N1CCN(Cc2ccccc2)CC1	i	i	i	i	i
COc1cccc(C(=O)N2CCC(N3CCN(Cc4ccc(F)cc4)C(=O)C3=O)CC2)c1	nt	nt	i	nt	nt
O=C(/C=C/c1ccc(Cl)cc1)Nc1ccc(N2CCCCC2)cc1	i	i	i	i	i
O=S(=O)(O)c1cc(O)c2cc(Nc3ccccc3)ccc2c1	i	i	?	nt	i
O=[N+]([O-])c1ccc(-c2ccc(/C=N/Nc3nc(N4CCCCC4)nc(N4CCCCC4)n3)o2)cc1	i	i	?	i	i
Cc1cc(C)n(S(=O)(=O)c2ccccc2[N+](=O)[O-])n1	-87	i	i	i	i
O=C(NCc1ccco1)c1ccc2c(=O)n(Cc3ccco3)c(SCC(=O)N3CCCC3)nc2c1	i	i	i	i	i
CCOc1cc(CNc2ccc(N3CCCCC3)cc2)cc(Br)c1OCC(=O)NC(C)(C)C	i	i	i	i	i
CCCN1C(=O)S/C(=C\c2ccc(N3CCOCC3)o2)C1=O	i	i	25µM	-50	i
SMILES	Giardia killer	KCNH2 3.1 block	USP1-UAF1 inh	FBPA coupling cs	KCNH2 WT inh
O=c1cc(-c2ccccc2O)oc2cc(O)ccc12	nt	nt	nt	i	nt
C#CCNC(=O)c1ccc(OCc2ccccc2)cc1Cl	i	i	i	i	i
CC1(C)CC(O)CC(C)(C)N1CC(O)COCc1ccccc1 (configuration not stated)	i	-81.3	i	i	i
CCc1cc(=O)[nH]c(SCc2cccc3ccccc23)n1	i	-110	i	i	i
Cn1c(NNC(=O)c2ccc(C(C)(C)C)cc2)cc(=O)n(C)c1=O	i	i	i	-34.0	i
CC(=O)N1c2nc(C(C)C)nn2C2(CCCCC2)[C@@H]2CCCC[C@@H]21	nt	nt	i	nt	nt
O=C(COC(=O)c1cncc(Br)c1)Nc1nnc(-c2ccccc2)o1	i	i	i	nt	-72
Cc1ccc(N2CCN(C(=O)c3cn(CC4CCCCC4)nn3)C(C)C2)cc1 (configuration not stated)	i	-71.1	i	nt	i
Cc1ccc(CSc2nc3ccncc3[nH]2)cc1	-90.2	i	i	i	i
CCNC(=S)N1CCC(C(=O)c2ccc3c(c2)OCCO3)CC1	i	i	i	i	i
CCN(CC)CCCNC(=O)C1CCC(CNS(=O)(=O)c2c(C)cc(C)cc2C)CC1 (configuration not stated)	i	i	i	i	i
COc1ccc(-n2ncc(C(=O)N3CCN(C(=O)c4ccco4)CC3)c2C2CCN(C(=O)OC(C)(C)C)CC2)cc1	nt	nt	i	nt	nt
CCOc1ccc(-n2c(CCc3ccccc3)n[nH]c2=S)cc1	i	i	i	i	i
CC(=O)Nc1ccc(OC(=O)c2cccs2)cc1	i	-93	i	i	i
Cc1ccc(NC(=O)C(Cc2ccccc2)NS(=O)(=O)c2cccc3nsnc23)c(C)c1 (configuration not stated)	nt	nt	i	nt	nt
Cc1cc(F)ccc1NC(=O)CS(=O)(=O)c1cccc2nsnc12	i	nt	i	nt	nt
COc1cccc(CN2CCC(C(=O)Nc3ccc(-c4cccc(C)c4)cc3)CC2)c1O	i	-95	i	i	i
CC(C)C[C@H](NC(=O)[C@H](CC(C)C)NC(=O)[C@H](Cc1ccccc1)NC(=O)[C@@H](N)CO)C(=O)N[C@@H](CCCNC(=N)N)C(=O)N[C@@H](CC(N)=O)C(=O)N1CCC[C@H]1C(=O)N[C@@H](CC(N)=O)C(=O)N[C@@H](CC(=O)O)C(=O)N[C@@H](CCCCN)C(=O)N[C@@H](Cc1ccc(O)cc1)C(=O)N[C@@H](CCC(=O)O)C(=O)N1CCC[C@H]1C(=O)N[C@@H](Cc1ccccc1)C(=O)O	nt	nt	nt	i	nt
Cc1cc([N+](=O)[O-])ccc1NC(=O)c1ccco1	i	i	i	i	i
CC1CCN(c2ccc(-c3cccc(NC(=O)C(F)(F)F)c3)nn2)CC1	-84	i	i	i	i
N/C(=N\OC(=O)c1ccccc1)C(Cc1ccccc1)C(=O)NOC(=O)c1ccccc1 (configuration not stated)	i	i	i	nt	i
CCCC(=O)N(CCN1CCOCC1)c1nc2c(C)ccc(C)c2s1	i	-84.8	i	i	i
O=c1c(Cl)c(Nc2cccc(Cl)c2)cnn1-c1nc2ccccc2s1	i	-106.1	i	i	i
O=C(Nc1ccn(CCCN2CCN(c3ncccn3)CC2)c(=O)n1)OCc1ccccc1	nt	i	i	nt	-73.7

High-throughput results (PubChem BioAssay)
